# In PubChem BioAssay (NCATS):
# Values joined by “and” are separate entries in the source; they are usually repeats but may differ in a detail not shown here. Equal values may be shown once. Inconclusive results are not listed. Active and inactive are the calls of the source. Unless noted, calls follow the shape of the dose curve; as a rule, active = well fitted curve in the direction sought with a large enough effect; inconclusive = small, poorly fitted or top-dose-only effect, or another doubt; inactive = no such curve, though single readings can be large; an effect the other way counts as inactive or inconclusive.
# Experiments:
# [1] = target: Cytochrome P450 1A2 (Homo sapiens) (UniProt P05177); test: p450-cyp1a2 (AID 410; calls by dose curve; also: potency is read from the fitted curve at half-maximal effect;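 as to activity change, negative = inhibition: -100% = full effect of reference inhibitor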)
# Cytochrome P450 1A2 (Homo sapiens), sequence (P05177 whole entry, looked up): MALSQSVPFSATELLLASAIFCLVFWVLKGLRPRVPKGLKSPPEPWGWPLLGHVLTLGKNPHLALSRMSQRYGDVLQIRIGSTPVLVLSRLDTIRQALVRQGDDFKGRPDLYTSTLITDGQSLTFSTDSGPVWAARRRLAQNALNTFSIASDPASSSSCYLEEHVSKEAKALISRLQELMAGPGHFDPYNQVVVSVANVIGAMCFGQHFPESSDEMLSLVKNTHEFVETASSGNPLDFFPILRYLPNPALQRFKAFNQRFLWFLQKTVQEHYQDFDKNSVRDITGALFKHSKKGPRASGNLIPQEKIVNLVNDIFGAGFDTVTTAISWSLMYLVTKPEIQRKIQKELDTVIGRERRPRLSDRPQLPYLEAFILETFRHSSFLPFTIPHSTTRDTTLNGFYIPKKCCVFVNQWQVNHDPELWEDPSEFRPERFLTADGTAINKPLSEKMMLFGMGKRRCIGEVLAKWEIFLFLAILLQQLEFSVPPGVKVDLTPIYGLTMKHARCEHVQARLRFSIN
# How it was run: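 20nM CYP1A2, 100uM Luciferin-ME (=Km), 100mM KPO4; cpd 10 min RT; +NADPH regen, 60 min RT; stop/detect 20 min; luminescence. Normalized to furafylline 57 uM = full inhibition.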
# [2] = target: Glucocorticoid receptor (Homo sapiens) (UniProt P04150); test: GR-GFP Redistribution (AID 450;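 active = compounds whose dose series gives a full or clear partial fitted curve of increased nuclear translocation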; also: potency is read from the fitted curve at half-maximal effect); conditions: U2OS GR-GFP nuclear translocation, laser cytometry, 2 h
# Glucocorticoid receptor (Homo sapiens), sequence (P04150 whole entry, looked up, the tested form may be a part): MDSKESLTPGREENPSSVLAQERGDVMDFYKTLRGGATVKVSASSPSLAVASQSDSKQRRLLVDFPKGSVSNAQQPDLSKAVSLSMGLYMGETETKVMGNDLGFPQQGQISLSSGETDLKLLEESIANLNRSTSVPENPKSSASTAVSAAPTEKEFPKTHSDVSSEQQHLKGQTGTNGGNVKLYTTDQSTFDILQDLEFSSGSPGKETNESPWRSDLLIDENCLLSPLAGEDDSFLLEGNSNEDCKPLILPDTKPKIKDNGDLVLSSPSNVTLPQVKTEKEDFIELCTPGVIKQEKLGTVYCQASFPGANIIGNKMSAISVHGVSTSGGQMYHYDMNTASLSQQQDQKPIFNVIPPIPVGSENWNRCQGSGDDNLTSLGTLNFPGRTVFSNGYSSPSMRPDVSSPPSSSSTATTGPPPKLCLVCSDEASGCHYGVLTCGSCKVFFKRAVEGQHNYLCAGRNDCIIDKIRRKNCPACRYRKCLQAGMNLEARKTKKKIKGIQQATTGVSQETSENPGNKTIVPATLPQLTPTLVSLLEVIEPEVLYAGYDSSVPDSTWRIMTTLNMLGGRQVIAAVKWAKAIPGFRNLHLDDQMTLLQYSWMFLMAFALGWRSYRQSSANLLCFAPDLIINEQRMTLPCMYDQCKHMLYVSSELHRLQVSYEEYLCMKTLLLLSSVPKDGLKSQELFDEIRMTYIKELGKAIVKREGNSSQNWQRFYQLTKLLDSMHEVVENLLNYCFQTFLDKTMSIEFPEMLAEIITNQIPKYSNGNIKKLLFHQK
# [3] = target: Glucocorticoid receptor (Homo sapiens) (UniProt P04150); test: GR-EFC Redistribution (AID 451; calls by dose curve; also: potency is read from the fitted curve at half-maximal effect); conditions: CHO-K1 GR-EFC translocation, beta-gal luminescence, 2 h
# How it was run: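 CHO-K1 cells expressing nuclear EA and GR-ED fragments of b-gal; compounds titrated up to 46 uM final, 2 h at 37 C. GR nuclear translocation read as complemented b-gal luminescence after 1 h RT detection.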
# [4] = target: Mitogen-activated protein kinase 10 (Mus musculus) (UniProt Q61831); test: JNK3 AlphaScreen Assay (AID 530; active = well fitted curve in either direction with a large enough effect, not every such curve was filed as active;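 also: kinase came from lysate of stimulated human HepG2 cells; signal reports phosphorylation of biotinylated GST-cJun 1-79 at Ser73 with 10 µM ATP; % is scaled to controls: 0 for no effect and ±100 for the full control effect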)
# How it was run: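 HepG2 lysate (IL-1b/TNFa pre-activated) + biotin-GST-cJun 1-79 + anti-pSer73 cJun; cpd titration, 15 min RT; ATP 10 uM start; Tris pH 7.6, MgCl2, DTT, vanadate; beads in EDTA buffer; AlphaScreen.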
# [5] = target: 3',5'-cyclic-AMP phosphodiesterase 4B (Homo sapiens) (UniProt Q07343); test: qHTS Assay for Inhibitors of PDE-IV (AID 607; active = well fitted activation curve with a large enough effect in the main read-out, with a control signal flat, not every such curve was filed as active; also: % of control where 0% means no effect)
# 3',5'-cyclic-AMP phosphodiesterase 4B (Homo sapiens), sequence (Q07343 whole entry, looked up): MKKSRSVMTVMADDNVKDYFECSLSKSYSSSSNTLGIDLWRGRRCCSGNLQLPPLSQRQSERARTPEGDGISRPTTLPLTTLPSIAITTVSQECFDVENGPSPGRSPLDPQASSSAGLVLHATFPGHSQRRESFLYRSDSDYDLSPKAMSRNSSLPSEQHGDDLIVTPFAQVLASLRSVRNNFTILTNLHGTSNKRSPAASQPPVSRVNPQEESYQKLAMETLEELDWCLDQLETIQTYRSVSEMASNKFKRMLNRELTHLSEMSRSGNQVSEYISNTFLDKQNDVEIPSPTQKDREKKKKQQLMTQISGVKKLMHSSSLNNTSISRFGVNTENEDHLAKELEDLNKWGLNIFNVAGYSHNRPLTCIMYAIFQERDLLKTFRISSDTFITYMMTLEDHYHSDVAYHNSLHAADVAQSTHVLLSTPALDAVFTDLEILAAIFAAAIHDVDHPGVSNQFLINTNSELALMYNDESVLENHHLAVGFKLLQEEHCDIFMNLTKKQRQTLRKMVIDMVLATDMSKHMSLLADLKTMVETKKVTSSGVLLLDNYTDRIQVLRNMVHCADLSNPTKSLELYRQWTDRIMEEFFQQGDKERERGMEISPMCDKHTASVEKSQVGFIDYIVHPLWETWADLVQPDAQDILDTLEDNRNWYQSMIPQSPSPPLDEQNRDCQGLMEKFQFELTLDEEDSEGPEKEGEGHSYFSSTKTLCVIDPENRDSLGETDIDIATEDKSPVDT
# How it was run: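 Live HEK293 cells with a modified cyclic nucleotide-gated (CNG) channel report intracellular cAMP via membrane-potential dye fluorescence (ex 535/em 590 nm). Endogenous PDE-IV was targeted. Compounds were tested at up to 22.9 uM final; RO 20-1724 100 uM served as control.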
# [6] = qHTS Assay for Lipid Storage Modulators (AID 1519; calls by dose curve); conditions: Drosophila S3 cells, BODIPY lipid droplet/cell ratio, laser cytometry, cells loaded with oleic acid
# How it was run: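 Cells seeded at 5,000 per well were treated with compounds over a concentration series and loaded with oleic acid (400 uM, as added). Lipid droplet fluorescence (488 nm excitation, 500-530 nm channel) was read by laser-scanning cytometry and normalized to 20 uM Triacsin C.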
# [7] = target: Ubiquitin carboxyl-terminal hydrolase 1 (Homo sapiens) (UniProt O94782); test: Inhibitors of USP1/UAF1: Pilot qHTS (AID 504865);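 also: rhodamine fluorescence freed from ubiquitin-rhodamine substrate followed over time; top concentration of the series differs between compounds; % is scaled to controls: 0 for no effect and ±100 for the full control effect; nearly all actives have a fitted effect of over 35% in size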
# Ubiquitin carboxyl-terminal hydrolase 1 (Homo sapiens), sequence (O94782 whole entry, looked up): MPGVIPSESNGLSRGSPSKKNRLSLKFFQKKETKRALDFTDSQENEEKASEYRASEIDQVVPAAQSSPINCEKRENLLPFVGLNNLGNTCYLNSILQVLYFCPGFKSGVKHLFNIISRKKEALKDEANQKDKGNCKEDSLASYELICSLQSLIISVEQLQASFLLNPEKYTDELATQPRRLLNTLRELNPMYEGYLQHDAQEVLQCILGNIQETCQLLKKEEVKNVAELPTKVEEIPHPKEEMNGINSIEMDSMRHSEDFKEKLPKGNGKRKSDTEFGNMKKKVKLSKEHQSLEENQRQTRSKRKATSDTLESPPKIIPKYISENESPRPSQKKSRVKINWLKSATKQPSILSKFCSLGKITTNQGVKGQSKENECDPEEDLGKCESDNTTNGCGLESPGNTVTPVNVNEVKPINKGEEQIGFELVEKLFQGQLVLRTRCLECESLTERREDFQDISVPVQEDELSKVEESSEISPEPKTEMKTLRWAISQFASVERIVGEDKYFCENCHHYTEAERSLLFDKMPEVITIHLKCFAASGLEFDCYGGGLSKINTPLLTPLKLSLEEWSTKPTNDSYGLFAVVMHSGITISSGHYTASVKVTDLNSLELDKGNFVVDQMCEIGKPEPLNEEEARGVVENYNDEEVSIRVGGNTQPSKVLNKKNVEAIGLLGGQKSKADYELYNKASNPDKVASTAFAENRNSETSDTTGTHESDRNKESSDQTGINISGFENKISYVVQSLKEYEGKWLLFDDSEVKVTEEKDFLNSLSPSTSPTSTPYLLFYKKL
# How it was run: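 1nM USP1/UAF1 + cpd, 15 min RT; start w/ Ub-Rho 150nM final; kinetic FL 480/540 nm, 6 reads q60 s. Buffer 50mM HEPES pH 7.8, 0.5mM EDTA, 1mM TCEP, 0.01% Tween-20, 0.1 mg/ml BSA.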
# [8] = target: DNA dC->dU-editing enzyme APOBEC-3G (Homo sapiens) (UniProt Q9HC16); test: qHTS for inhibitors of Vif-A3G interactions: Validation (AID 588379); also: 0% is about no effect
# DNA dC->dU-editing enzyme APOBEC-3G (Homo sapiens), sequence (Q9HC16 whole entry, looked up): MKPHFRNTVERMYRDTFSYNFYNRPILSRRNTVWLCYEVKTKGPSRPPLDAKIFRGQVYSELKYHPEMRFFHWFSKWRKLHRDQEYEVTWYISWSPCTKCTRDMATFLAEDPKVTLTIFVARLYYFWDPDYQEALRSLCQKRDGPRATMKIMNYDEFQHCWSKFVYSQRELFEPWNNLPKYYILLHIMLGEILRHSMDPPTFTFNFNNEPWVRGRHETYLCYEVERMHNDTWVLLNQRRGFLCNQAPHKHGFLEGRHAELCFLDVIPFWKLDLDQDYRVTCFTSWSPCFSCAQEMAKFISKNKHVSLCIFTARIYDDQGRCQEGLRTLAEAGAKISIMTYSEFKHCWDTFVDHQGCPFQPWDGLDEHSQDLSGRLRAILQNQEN
# How it was run: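 Yellow fluorescence (Ex 488, Em 500-530) of Vif-coexpressing HeLa A3G-eYFP cells, scanned by Acumen cytometer, reports blocked A3G degradation. Cells plated at 700/well overnight at 37 deg C before compound addition, then a further overnight compound incubation at 37 deg C.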
# [9] = test system: Zika virus NS2B-NS3 protease; test: Primary screen GU AMC qHTS for Zika virus inhibitors (AID 1347154);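 also: 0% = no-inhibitor control and -100% = no-enzyme control; nearly all actives have a fitted effect of over 70% in size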
# How it was run: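 Unlinked Zika NS2B hydrophilic domain–NS3 protease complex at 25 nM in 10 mM Tris-HCl pH 8.0, 0.01% Tween 20, with an AMC peptide substrate. Fluorescence change (340/450 nm) over 15 min at room temperature, normalized to controls, fitted to 4-parameter Hill.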
# [10] = NCATS anti-infectives library activity on HEK293 viability as a counter-qHTS vs the C. elegans viability qHTS (AID 1745854); also: % is scaled to controls: 0 for no effect and ±100 for the full control effect
# How it was run: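 CellTiter-Glo luminescence, read on a CCD imager, scored viability of HEK293 cells after 24 hr compound exposure at 37C. Library tested in several concentrations, 1:5 steps, up to 41.7 uM; digitonin served as control.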
# [11] = qHTS for Inhibitors of the vitamin D receptor (VDR): Hit Validation using a Texas Red Assay (AID 602201); conditions: VDR coregulator binding, Texas Red fluorescence polarization; agonist-bound VDR ligand-binding domain; also: potency is read from the fitted curve at half-maximal effect
# How it was run: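 Fluorescence polarization with 1.5 uM VDR-LBD, LG19078 and 7 nM Texas Red (final). After 2 hours at ambient temperature, read at Ex 595 nm/Em 615 nm.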
# [12] = Primary qHTS for small molecule stabilizers of the endoplasmic reticulum resident proteome: Secreted ER Calcium Modulated Protein (SERCaMP) assay (AID 1508630); also: % is scaled to controls: 0 for no effect and ±100 for the full control effect
# How it was run: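 The SH-SY5Y reporter protocol was run at 3 concentrations up to 38.3 uM (primary) or 11 concentrations (follow-up): 16 h compound, 100 nM thapsigargin for 4 h, then extracellular luciferase luminescence.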
# [13] = target: Cytochrome P450 3A4 (Homo sapiens) (UniProt P08684); test: qHTS Assay for Activators of Cytochrome P450 3A4 (AID 885); also: nearly all actives have a fitted effect of over 65% in size
# Cytochrome P450 3A4 (Homo sapiens), sequence (P08684 whole entry, looked up): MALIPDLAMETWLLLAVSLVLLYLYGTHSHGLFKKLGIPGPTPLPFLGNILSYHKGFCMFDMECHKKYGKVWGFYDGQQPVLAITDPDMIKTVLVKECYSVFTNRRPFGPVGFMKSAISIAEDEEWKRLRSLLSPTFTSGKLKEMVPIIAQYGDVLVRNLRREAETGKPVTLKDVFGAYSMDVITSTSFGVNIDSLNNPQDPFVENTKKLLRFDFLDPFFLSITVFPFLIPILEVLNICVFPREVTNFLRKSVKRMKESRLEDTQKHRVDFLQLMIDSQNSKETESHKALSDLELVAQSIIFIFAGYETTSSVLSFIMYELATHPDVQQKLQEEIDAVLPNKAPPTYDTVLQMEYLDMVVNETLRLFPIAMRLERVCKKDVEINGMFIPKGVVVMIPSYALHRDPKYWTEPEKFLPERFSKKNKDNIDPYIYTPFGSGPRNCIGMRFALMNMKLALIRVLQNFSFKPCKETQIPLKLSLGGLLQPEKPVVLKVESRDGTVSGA
# How it was run: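 Using 20nM recombinant human CYP3A4 in potassium phosphate (200mM), substrate Luciferin-PPXE at 25uM, luminescent luciferin detection followed a 60-min RT NADPH reaction; data scaled to 57 uM ketoconazole.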
# [14] = target: Cytochrome P450 3A4 (Homo sapiens) (UniProt P08684); test: qHTS Assay for Inhibitors and Substrates of Cytochrome P450 3A4 (AID 884); also: nearly all actives have a fitted effect of over 50% in size; also: potency is read from the fitted curve at half-maximal effect
# How it was run: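 Luminescent readout of luciferin produced by CYP3A4 (20 nM) dealkylation of Luciferin-PPXE, 25 uM (its KM). NADPH-driven reaction ran 60 min at RT after 10 min compound preincubation; data scaled to 57 uM ketoconazole as 100% inhibition.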
# [15] = target: Tyrosine-protein kinase Yes (Homo sapiens) (UniProt P07947); test: qHTS for small molecule inhibitors of Yes1 kinase: Primary Screen (AID 686947); also: potency is read from the fitted curve at half-maximal effect; nearly all actives have a fitted effect of over 60% in size
# Tyrosine-protein kinase Yes (Homo sapiens), sequence (P07947 whole entry, looked up): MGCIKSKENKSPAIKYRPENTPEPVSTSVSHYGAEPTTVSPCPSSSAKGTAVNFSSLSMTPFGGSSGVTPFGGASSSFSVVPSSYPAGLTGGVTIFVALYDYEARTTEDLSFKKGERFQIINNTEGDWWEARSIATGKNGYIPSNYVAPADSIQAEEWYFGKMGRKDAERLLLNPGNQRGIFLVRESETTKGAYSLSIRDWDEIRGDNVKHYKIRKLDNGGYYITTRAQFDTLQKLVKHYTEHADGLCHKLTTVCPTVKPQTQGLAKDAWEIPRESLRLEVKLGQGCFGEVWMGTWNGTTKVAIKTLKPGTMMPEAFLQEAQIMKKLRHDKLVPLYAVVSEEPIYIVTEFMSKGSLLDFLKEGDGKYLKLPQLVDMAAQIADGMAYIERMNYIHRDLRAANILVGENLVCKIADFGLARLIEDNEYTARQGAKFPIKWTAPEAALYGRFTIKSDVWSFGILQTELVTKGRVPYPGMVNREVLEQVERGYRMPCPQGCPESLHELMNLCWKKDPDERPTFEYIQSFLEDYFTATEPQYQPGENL
# How it was run: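 In this qHTS format, inhibition is expressed relative to DMSO controls with enzyme (maximum) and without enzyme (minimum). The 60 min room-temperature reaction uses 0.1 mM ATP, with ADP detected by luminescence.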
# [16] = qHTS for small molecule inhibitors of Yes1 kinase: Counter Assay (AID 686950);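 also: no kinase present so only ADP-Glo detection of a fixed ADP amount is tested; luminescence from ADP-Glo reporting ADP in a fixed ATP and ADP mixture; 0% = DMSO wells with ATP plus ADP and -100% = ATP-only wells without ADP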
# How it was run: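 No kinase present; 0.08 mM ATP + 0.02 mM ADP in 50 mM Tris pH 7.5, 10 mM MgCl2, 150 mM NaCl, 1 mM DTT; 20 min compound preincubation, 60 min RT, ADP-Glo luminescence, normalized to ATP/ADP (max) and ATP-only (min).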
# [17] = Confirmation and Secondary Assay for Modulators of Hemoglobin Beta Chain Splicing at IVS2 654 locus (AID 910);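 also: HeLa cells stably carrying EGFP split by mutant beta-globin IVS2-654 intron; % of control where 0% means no effect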
# How it was run: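 HeLa cells stably expressing EGFP interrupted by β-globin IVS2-654 intron, seeded overnight in Opti-MEM/2% FCS, then treated 2 days at 37 °C. Restored splicing read as total peak GFP intensity per well by laser scanning cytometry (488 nm excitation, 500–520 nm emission); 500 nM antisense PNA as control.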
# [18] = Confirmation and Secondary Assay for Modulators of Hemoglobin Beta Chain Splicing at IVS2 705 locus (AID 930);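 also: HeLa cells stably expressing the EGFP-705 splicing reporter; GFP fluorescence per well restored by corrected splicing of the IVS2-705 intron in EGFP; % of control where 0% means no effect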
# How it was run: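 Assay measures total GFP intensity per well in HeLa EGFP-705 cells after 2 days with compound; mis-splicing normally truncates EGFP, so fluorescence indicates corrected splicing.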
# [19] = AP1 Signaling Pathway (AID 357; active = well fitted curve in either direction with a large enough effect, not every such curve was filed as active;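 also: ME-180 reporter cells stimulated with EGF at its EC50 level; % is scaled to controls: 0 for no effect and ±100 for the full control effect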); conditions: ME-180 AP-1-bla reporter, EGF-induced, beta-lactamase ratio, 5 h
# How it was run: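 Beta-lactamase reporter under AP-1 response element, ME-180 background. Stimulus: EC50 EGF. Compound exposure 5 h, 37 °C. Detection: CCF4, 2.5 h RT, 460/530 nm. Values: AC50 from titration.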
# [20] = NFAT Signaling Pathway (AID 444; active = well fitted curve in either direction with a large enough effect, not every such curve was filed as active); conditions: Jurkat NFAT-bla M1, carbachol, beta-lactamase ratio, 5 h
# How it was run: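 Jurkat cells with NFAT-driven β-lactamase reporter and co-expressed M1 receptor, stimulated with carbachol (final 1 uM, ~EC50), compound titration, 5 h at 37 °C. CCF4 loaded 1 h at RT; 460/530 nm ratio gave %activity and AC50.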
# [21] = Stat Signaling Pathway (AID 446; active = well fitted curve in either direction with a large enough effect, not every such curve was filed as active); conditions: ME-180 (cervical carcinoma) SIE beta-lactamase reporter, IL-6 stimulated, 5 h
# How it was run: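 Overnight-plated ME-180 cells bearing a STAT Inducible Element beta-lactamase reporter; 5 h co-exposure to compound and 40 pM IL-6; values normalized to 300 pM IL-6 and 125 nM JAK inhibitor controls.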
# [22] = target: Cytochrome P450 2D6 (Homo sapiens) (UniProt P10635); test: qHTS Assay for Inhibitors and Substrates of Cytochrome P450 2D6 (AID 891); also: potency is read from the fitted curve at half-maximal effect; nearly all actives have a fitted effect of over 60% in size
# Cytochrome P450 2D6 (Homo sapiens), sequence (P10635 whole entry, looked up): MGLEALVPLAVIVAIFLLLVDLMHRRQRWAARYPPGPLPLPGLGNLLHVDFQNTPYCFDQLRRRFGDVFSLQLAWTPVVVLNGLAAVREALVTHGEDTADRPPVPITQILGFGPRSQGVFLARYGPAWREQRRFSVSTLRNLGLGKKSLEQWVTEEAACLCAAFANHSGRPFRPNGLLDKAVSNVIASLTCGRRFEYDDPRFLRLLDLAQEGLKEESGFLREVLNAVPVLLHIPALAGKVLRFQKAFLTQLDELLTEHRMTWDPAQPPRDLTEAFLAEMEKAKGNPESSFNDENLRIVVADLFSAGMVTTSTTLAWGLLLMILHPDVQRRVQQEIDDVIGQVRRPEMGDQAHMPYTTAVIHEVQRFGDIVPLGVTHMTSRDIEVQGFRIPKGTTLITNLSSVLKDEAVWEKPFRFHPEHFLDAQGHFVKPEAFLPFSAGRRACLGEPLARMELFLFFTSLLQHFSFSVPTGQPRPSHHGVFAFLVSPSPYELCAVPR
# How it was run: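 Luminescent read-out of luciferin formed by 5 nM human CYP2D6 demethylating 30 uM Luciferin-ME EGE (Km level) over 60 min at room temperature after NADPH regeneration addition. Data normalized to full inhibition by 1.43 uM quinidine.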
# [23] = measured here: cell count channel max response
# [24] = measured here: lipid channel max response
smiles,measurement,setting,value
OC[C@H]1NC[C@H](O)[C@@H](O)[C@H]1O,Potency,[1],inactive
same,Potency,[2],> 46 µM (inactive)
same,Potency,[3],> 46 µM (inactive)
same,Potency,[4],inactive
same,Potency,[5],inactive
same,"activity change, negative = inhibition",[6]; at 57.5 µM (top of the series),-0.744% (inactive)
same,max response,[6]; [23],30%
same,max response,[6]; [24],27.8%
same,Potency,[7],inactive
same,Potency,[8],inactive
same,Potency,[9],inactive
same,outcome,[10],inactive
O=C1c2ccccc2CCC1CNCCc1ccc(O)cc1 (stereo not drawn),Potency,[11],28.2 µM (active)
same,Potency,[9],inactive
same,Potency,[12],inactive
OC(CN1CCNCC1)Cn1c2ccc(Br)cc2c2cc(Br)ccc21 (stereo not drawn),Potency,[13],inactive
same,Potency,[9],inactive
same,Potency,[12],inactive
Fc1ccc(-c2nc3n(c2-c2ccncc2)CCS3)cc1,Potency,[14],15.8 µM (active)
same,Potency,[13],inactive
same,Potency,[15],0.519 µM (active)
same,outcome,[16],inactive
same,Potency,[9],inactive
same,Potency,[12],inactive
CC(=O)N(OCc1ccccc1)[C@@H]1c2cc(C#N)ccc2OC(C)(C)[C@H]1O,Potency,[14],15.8 µM (active)
same,Potency,[13],inactive
same,Potency,[9],inactive
same,Potency,[12],inactive
CC1OC(OC2C(CO)OC(OC3C(CO)OC(O)C(O)C3O)C(O)C2O)C(O)C(O)C1NC1C=C(CO)C(O)C(O)C1O (stereo not drawn),Potency,[14],inactive
same,outcome,[17],inactive
same,outcome,[18],inactive
same,Potency,[7],inactive
same,Potency,[9],inactive
same,Potency,[12],inactive
CC(C)NC[C@@H](O)COc1cccc2[nH]ccc12,"activity change, negative = inhibition",[19]; at 17.2 µM (top of the series),5.19% (inactive)
same,"activity change, negative = inhibition",[19]; at 38 µM (top of the series),17% (inactive) and 4.44% (inactive)
same,"activity change, negative = inhibition",[20]; at 17.2 µM (top of the series),4% (inactive)
same,"activity change, negative = inhibition",[20]; at 38 µM (top of the series),1.65% (inactive) and 1.97% (inactive)
same,"activity, negative = inhibition",[21]; at 17.2 µM (top of the series),19% (inactive)
same,"activity, negative = inhibition",[21]; at 38 µM (top of the series),12.1% (inactive) and 12.9% (inactive)
same,Potency,[2],> 46 µM (inactive) and > 20.6 µM (inactive)
same,Potency,[3],> 46 µM (inactive) and > 20.6 µM (inactive)
same,Potency,[4],inactive
same,Potency,[5],inactive
same,"activity change, negative = inhibition",[6]; at 25.7 µM (top of the series),0.0529% (inactive)
same,"activity change, negative = inhibition",[6]; at 57.5 µM (top of the series),6.23% (inactive)
same,max response,[6]; [23],-7.16% and 6.39%
same,max response,[6]; [24],-7.67% and 11.8%
same,Potency,[9],inactive
C[C@H](N)C(=O)O,Potency,[1],inactive
same,Potency,[2],> 46 µM (inactive)
same,Potency,[3],> 46 µM (inactive)
same,Potency,[4],inactive
same,Potency,[5],inactive
same,"activity change, negative = inhibition",[6]; at 57.5 µM (top of the series),1.23% (inactive)
same,max response,[6]; [23],-6.7%
same,max response,[6]; [24],-5.58%
same,Potency,[7],inactive
same,Potency,[8],inactive
same,Potency,[9],inactive
CC(C)[N+]1(C)[C@@H]2CC[C@H]1CC(OC(=O)[C@@H](CO)c1ccccc1)C2 (stereo partly drawn),"activity change, negative = inhibition",[19]; at 17.2 µM (top of the series),-0.347% (inactive)
same,"activity change, negative = inhibition",[20]; at 17.2 µM (top of the series),-41.7% (active)
same,"activity, negative = inhibition",[21]; at 17.2 µM (top of the series),2.01% (inactive)
same,Potency,[4],inactive
same,Potency,[5],inactive
same,"activity change, negative = inhibition",[6]; at 25.7 µM (top of the series),1.72% (inactive)
same,"activity change, negative = inhibition",[6]; at 57.5 µM (top of the series),-6.35% (inactive)
same,max response,[6]; [23],2.23% and -7.97%
same,max response,[6]; [24],5.73% and -12.6%
same,Potency,[9],inactive
N#C/C(=C\c1ccc(O)c(O)c1)C(N)=O,Potency,[1],39.8 µM (active)
same,Potency,[2],> 46 µM (inactive)
same,Potency,[3],> 46 µM (inactive)
same,Potency,[5],inactive
same,"activity change, negative = inhibition",[6]; at 57.5 µM (top of the series),-11.6% (inactive)
same,max response,[6]; [23],26.3%
same,max response,[6]; [24],9.4%
same,Potency,[9],inactive
N[C@@H](Cn1cc(I)c(=O)n(Cc2ccc(C(=O)O)cc2)c1=O)C(=O)O,Potency,[1],31.6 µM (active)
same,Potency,[2],> 46 µM (inactive)
same,Potency,[3],> 46 µM (inactive)
same,Potency,[4],inactive
same,Potency,[22],2.51 µM (active)
same,"activity change, negative = inhibition",[6]; at 57.5 µM (top of the series),2.45% (inactive)
same,max response,[6]; [23],4.58%
same,max response,[6]; [24],1.43%
same,Potency,[7],inactive
same,Potency,[9],inactive
